In all, about 320,000 compounds went through this assay and about 22,000 (6.9%) were called active. Not shown: some 27% with an inconclusive outcome. The full list was thinned out, with actives kept by preference. A number with no mark means an inactive call. The call rests on the fitted dose curve; in most records, active means well fitted inhibition curve with a large enough effect; inconclusive means small, poorly fitted or top-dose-only effect, or another doubt; inactive means no such curve, though single readings can be large or run the other way.
Assay: Primary qHTS for delayed death inhibitors of the malarial parasite plastid, 96 hour incubation
Conditions: P. falciparum luciferase reporter growth; series mostly up to 28.7 µM; activity change, negative = inhibition: at the top concentration
How it was run: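 Two parasite generations (96 h, 37 C, 5% CO2) of compound exposure in infected erythrocytes (0.05% parasitemia, 2% hematocrit). Luciferase-reporter P. falciparum; decreased luminescence indicates inhibited growth, aimed at apicoplast-acting delayed death.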
On the % scale 0 is the no-effect control and ±100 the full control effect; potency means the concentration at half of the fitted maximal effect.

Row | Structure (SMILES) | activity change, negative = inhibition | Potency
1 | COC(=O)c1ccc(CNC(=O)C2CCC(=O)N(Cc3ccccn3)C2)cc1 (stereo unspecified) | 238% | –
2 | COc1ccc(-n2ncc3c2CC(C)(C)CC3NC(=O)CCc2c(C)nn(C)c2C)cc1 (stereo unspecified) | – | 10.4 µM (active)
3 | COc1ccc(N(C(=O)CNC(=O)c2ccco2)C(C(=O)NCC2CCCO2)c2ccccc2)cc1Cl (stereo unspecified) | 8.89% | –
4 | Cc1cccc(Cn2cnc3c(N)c(C)c(C)cc32)c1 | – | 10.4 µM (active)
5 | Cc1csc(NC(=O)C2CCN(S(=O)(=O)c3ccccc3)CC2)n1 | -10.6% | –
6 | COc1ccc(NC(=S)N2CCc3cc(OC)c(OC)cc3C2)cc1 | 6.7% | –
7 | O=C(O)c1ccc(-n2nc(-c3ccccc3)c3ccccc3c2=O)cc1 | 24.2% | –
8 | O=C(O)COCC(=O)NCc1csc2ccc(Cl)cc12 | 5.36% | –
9 | CN1CCN(c2ccc(CNS(=O)(=O)c3cccc(F)c3)cc2)CC1 | 22.5% | –
10 | Cc1nccn1CCCNC(=O)CC1C(=O)NCCN1Cc1ccc(Cl)c(F)c1 (stereo unspecified) | 2.21% | –
11 | Cn1nc(-c2ccccc2)c(-c2nc(-c3ccc(Cl)cc3)no2)c1Cl | 13.6% | –
12 | O=C(CSc1nccc(=O)[nH]1)Nc1ccc(N2CCOCC2)c(Cl)c1 | -26.5% | –
13 | Cc1cc(C(=O)NC2CC(C)(C)Cc3c2cnn3-c2ccccc2)n[nH]1 (stereo unspecified) | -4.15% | –
14 | Cc1nc(SCC(=O)N2CC(=O)Nc3ccccc32)c2c(C)c(C)sc2n1 | 0% | –
15 | O=C(NCCS(=O)(=O)N1CCN(c2ccccc2)CC1)c1ccco1 | 10.3% | –
16 | COc1ccccc1Oc1nc(-c2cccnc2)nc2ccccc12 | -24.1% | –
17 | C/C=C(\C)C(=O)N1CC2(CC(c3cccc(NC(=O)CCCCC)c3)=NO2)C[C@@H]1C(N)=O (stereo partly specified) | 23.1% | –
18 | COc1ccc(NC(=O)C(C)N2c3cccc4cccc(c34)S2(=O)=O)c(OC)c1 (stereo unspecified) | – | 2.94 µM (active)
19 | CC(=O)c1cccc(NC(=O)c2cc(C)nn2-c2ccccc2)c1 | 34.6% | –
20 | COc1ccccc1NC(=O)CSc1nnc(Cc2cccn2C)n1-c1ccc(F)cc1 | 29.7% | –
21 | CCOc1ccc2[nH]c(=O)c(CN(CCCO)S(=O)(=O)c3ccc(F)cc3)cc2c1 | 22.7% | –
22 | COc1cccc(CNC(=O)C2CCN(S(=O)(=O)c3cccc4cccnc34)CC2)c1 | 13.2% | –
23 | CCOc1ccc(C(=O)Nc2cc(Cl)ccc2-n2cncn2)cc1OC | -2.8% | –
24 | Cc1ccc(C(=O)N/C(=C/c2cccs2)C(=O)NCC2CCCO2)cc1 (stereo unspecified) | 32.8% | –
25 | C/C=C/c1ccc(OCCOc2ccc(C=O)cc2OC)c(OC)c1 | -8.36% | –
26 | Cc1nc2ccccc2nc1N/N=C/c1ccc(O)cc1O | – | 2.94 µM (active)

Row | Structure (SMILES) | activity change, negative = inhibition | Potency
27 | N#CC(C#N)=CN=c1ccn(Cc2ccc(Cl)cc2Cl)cc1 | – | 1.17 µM (active)
28 | CSC1=N/C(=C\c2ccc3c(c2)OCO3)C(=O)S1 | -18.9% | –
29 | CNC(=O)c1ccc(NC(=O)c2cccc(C(F)(F)F)c2)cc1 | 6.47% | –
30 | O=C(Nc1ccccc1C(=O)N1CCOCC1)c1ccc(Cl)cc1 | – | 13.1 µM (active)
31 | CCOC(=O)c1[nH]cnc1C(=O)Nc1ccccc1C | -23.1% | –
32 | COc1ccc(CN(Cc2ccc(OC)cc2)C(=O)c2cccs2)cc1 | -6.73% | –
33 | Cc1ccc(OCC(=O)Nc2ccccc2C(=O)NC2CC2)cc1C | 3.06% | –
34 | O=C(CCCN1C(=O)/C(=C/c2ccccc2)SC1=S)Nc1ccc(O)cc1 | -3.08% [at 5.75 µM] | –
35 | COC(=O)c1cn(-c2ccccc2)nc1-c1cccnc1 | – | 7.38 µM (active)
36 | Cc1ccc(S(=O)(=O)N(C)c2nc3ccccc3n3c(C(C)C)nnc23)cc1 | – | 11.7 µM (active)
37 | Cc1ccc2c(c1)N(CC(=O)NCCCN1CCCCC1)C(=O)c1cccnc1O2 | – | 9.28 µM (active)
38 | COc1ccccc1NC(=O)CSc1nc2sc(C)c(C)c2c(=O)n1Cc1ccco1 | 19.6% | –
39 | COC(=O)c1ccc(S(=O)(=O)NCc2ccccc2)n1C | 70.9% | –
40 | Cc1ccc(N(C(=O)c2snc(C(N)=O)c2N)C(C(=O)NCC2CCCO2)c2c[nH]c3ccccc23)cc1 (stereo unspecified) | 0% | –
41 | CSc1cccc(NC(=O)CN2C(=O)COc3ccc(S(=O)(=O)N4CCOCC4)cc32)c1 | 8.78% | –
42 | Cc1ccc(CNC(=O)CCS(=O)(=O)c2ccc3c(c2)CC(C)N3C(=O)C2CC2)o1 (stereo unspecified) | – | 11.7 µM (active)
43 | CC(C)CCNC(=O)c1ccc2c(Cl)c3c(nc2c1)CCC3 | 34% | –
44 | Nn1c(SCC(=O)Nc2nccs2)nnc1-c1ccco1 | -3.03% | –
45 | CC(C)(C)NC(=O)NC(=O)CN1CCC(Cc2ccccc2)CC1 | -37.5% | –
46 | Cn1nnnc1SCC(=O)Nc1nc2ccccc2s1 | 13.8% | –
47 | COC(=O)c1cccc(N(C(=O)CNC(=O)c2cccs2)C(C(=O)NCC2CCCO2)c2ccc(OC)c(OC)c2)c1 (stereo unspecified) | 25.5% | –
48 | CCOC(=O)CNc1nc(Cl)nc(Nc2ccc(OC)cc2OC)n1 | 0.58% | –
49 | Cc1cc(F)ccc1S(=O)(=O)Nc1ccc(C(=O)N(C)Cc2ccco2)cc1 | 30% | –
50 | Cc1cc(C)c(SCCc2ccncc2)c(C)c1 | – | 10.4 µM (active)
51 | COc1cccc(N2CC(NS(=O)(=O)c3cccs3)CC2=O)c1 (stereo unspecified) | 8.83% | –
52 | Cc1ccc(S(=O)(=O)N(C)C)cc1NC(=O)c1ccc(-n2cncn2)c([N+](=O)[O-])c1 | -7.86% | –

Row | Structure (SMILES) | activity change, negative = inhibition | Potency
53 | CCOc1ccc(-n2c(SCC(=O)NC3CCS(=O)(=O)C3)nnc2-c2cccnc2)cc1 (stereo unspecified) | 10.7% | –
54 | Cc1cc(NS(=O)(=O)c2ccccc2)no1 | 42.6% | –
55 | Cc1ccc2cc(/C=N/NC(=O)[C@@H]3CCCN3)c(Cl)nc2c1 | 20.5% | –
56 | COc1ccc(OCCCC(=O)NCCc2ccccc2)cc1 | 370% | –
57 | O=C1N=C(N2CCc3ccccc3C2)S/C1=C\c1ccc(O)cc1 | – | 11.7 µM (active)
58 | CC(C)(C)OC(=O)N1CCC(NC(=O)c2[nH]cnc2C(=O)N[C@@H](Cc2ccccc2)C(=O)OCc2ccccc2)CC1 | – | 1.47 µM (active)
59 | Cc1cccc(OCC(=O)Nc2ccc(NC(=O)c3ccco3)c(C)c2)c1 | 5.79% | –
60 | Nc1nc(NCC(=O)O)nc(N2CCCCCC2)c1[N+](=O)[O-] | 20.6% | –
61 | Cc1ccc(S(=O)(=O)N(C)C)cc1NC(=O)C(C)OC(=O)c1ccc2ccccc2n1 (stereo unspecified) | 4.57% | –
62 | CCNc1nc(Oc2ccc(C(=O)OC)cc2)nc(N2CCOCC2)n1 | -8.27% | –
63 | Cc1nc(C(=O)NCc2ccccc2)sc1C1(C)CC(c2cccnc2)=NO1 (stereo unspecified) | -1.98% | –
64 | CCOC(=O)N1CCN(C(=O)c2ccc(CN(c3ccc(C)c(C)c3)S(C)(=O)=O)cc2)CC1 | -3.85% | –
65 | O=C(O)C1=C[C@H](c2cccs2)C[C@H](OCCCCO)O1 | 40.2% | –
66 | COc1ccc(CC(=O)Nc2cc(S(=O)(=O)N3CCCCC3)ccc2N2CCN(C)CC2)cc1 | – | 6.57 µM (active)
67 | COc1cc(-c2c(-c3ccc4c(c3)OCO4)noc2C)ccc1F | -10.2% | –
68 | Oc1ccc(Cl)c2c1CCC2 | -18% | –
69 | CCOc1ccccc1Nc1ccc(C(=O)O)cc1[N+](=O)[O-] | -20.7% | –
70 | Cc1ccccc1CSCC(=O)NC(=O)NC(C)(C)C | – | 10.4 µM (active)
71 | CCN(C(=O)COC(=O)C1CCN(S(=O)(=O)c2ccc(C)c(C)c2)CC1)C1CCS(=O)(=O)C1 (stereo unspecified) | -1.93% | –
72 | CC(=O)Nc1ccc(S(=O)(=O)Nc2ccc(N3CCOCC3)c(F)c2)cc1 | -18.2% | –
73 | COc1ccccc1-c1cnn2c(N3CCOCC3)cc(C)nc12 | 136% | –
74 | Cc1noc(C)c1C(=O)NCCc1ccc(S(N)(=O)=O)cc1 | 29.7% | –
75 | O=C(NCc1cc(F)cc(C(F)(F)F)c1)C1CCC(=O)N(C2CCCC2)C1 (stereo unspecified) | -15.9% | –
76 | CN(C)S(=O)(=O)c1cccc(NC(=O)COC(=O)c2cc(=O)[nH]c(=O)[nH]2)c1 | 6.59% | –
77 | CN(c1ccccc1)S(=O)(=O)c1cccc(NC(=O)Cc2c(F)cccc2Cl)c1 | – | 14.7 µM (active)
78 | COc1ccc(CCNC(=O)COC(=O)Cc2cccc(F)c2)cc1 | 11.3% | –

Row | Structure (SMILES) | activity change, negative = inhibition | Potency
79 | CN(CC(=O)NC1CCCCC1)S(=O)(=O)c1cccc2cccnc12 | 22.2% | –
80 | O=C(COC(=O)c1cc(S(=O)(=O)N2CCOCC2)ccc1Cl)NCCc1ccccc1 | 9.09% | –
81 | COc1ccc(C2CC(c3cccs3)=NN2c2ccccc2)cc1 (stereo unspecified) | 21.7% | –
82 | COc1ccc(C(=O)/C=C/c2cccnc2)c(OC)c1 | 45% | –
83 | CCOc1ccc(NC(=O)N(CC(C)C)CC(C)C)cc1 | 3.96% | –
84 | CC1(C)Cc2cccc(OCC(=O)Nc3nccs3)c2O1 | -12% | –
85 | NC(=O)c1cc(S(=O)(=O)NCCCc2ccco2)cs1 | 23.8% | –
86 | CCCCc1ccc(NC(=S)NCCCN2CCOCC2)cc1 | -2.79% | –
87 | COc1ccc(Cc2nnnn2CC(=O)O)cc1 | – | 1.65 µM (active)
88 | Cn1c(=O)[nH]c(=O)c2c1nc(CN1CCN(c3ccccc3F)CC1)n2CCc1ccccc1 | -25.9% | –
89 | CCO[C@H]1OC(C(=O)N2CCCCCCC2)=C[C@@H](c2ccc(C(F)(F)F)cc2)[C@@H]1CCCO | – | 3.29 µM (active)
90 | COc1cccc(NC(=O)CN(C)C(=O)/C=C/c2cn(-c3ccccc3)nc2-c2cccs2)c1 | 3.17% | –
91 | Cn1c2ccccc2c(=O)c2c(O)cccc21 | 44.5% | –
92 | O=C1[C@H]2[C@@H](c3ccc(Cl)cc3)N3C(=O)N(c4cccc(F)c4)C(=O)[C@@]3(Cc3ccccc3)[C@H]2C(=O)N1C1CCCCC1 | – | 8.28 µM (active)
93 | Cc1cccc(OCC(=O)NCCCNC(=O)c2ccccn2)c1 | 30.2% | –
94 | COc1cccc(NC(=O)N2CCCC2C(=O)NC2CCCCC2)c1 (stereo unspecified) | -1.78% | –
95 | O=C(CN(c1cccc(Cl)c1)S(=O)(=O)c1ccccc1)NN=C1CCCC1 | -104% | –
96 | O=C(c1ccc(F)c(S(=O)(=O)N2CCOCC2)c1)N(CCc1ccccc1)Cc1ccccc1 | – | 2.62 µM (active)
97 | N#Cc1ccc(Oc2cc(C(F)(F)F)nc(-c3ccccn3)n2)cc1 | 115% | –
98 | CCCOC(=O)C1=C(C)NC2=C(C(=O)C(C(=O)OC)C(C)C2)C1c1ccc(N(C)C)cc1 (stereo unspecified) | 13.8% | –
99 | Cc1ccc2nc(SCC(=O)Nc3cccc4ccccc34)nc(=O)n2c1 | 9.87% | –
100 | Cc1sc2ncnc(N3CCC(C(=O)Nc4nc5ccc(Cl)cc5s4)CC3)c2c1C | 36.2% | –
101 | C=CCn1c(COc2ccccc2)nnc1SCC(=O)NCC(=O)OCC | 4.6% | –

From PubChem BioAssay AID504834 (National Center for Advancing Translational Sciences (NCATS), 2011)
